According to PubChem BioAssay (EPA / NIEHS):
Active and inactive are the calls of the source. How the source made its calls: active means hit-call score of the fitted dose curve at least 0.9, where 1 is the maximum; inactive means score below 0.9.

Assay: BSK_3C_uPAR: BioMAP Diversity Plus: 3C Assay for Urokinase-type plasminogen activator receptor (uPAR) Biomarker Activity (AID 2282998)
Settings: BioMAP 3C HUVEC, uPAR biomarker ELISA; actives raise or lower the signal
How it was run: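 Readout: ELISA for surface uPAR. System: human umbilical vein endothelial primary cells, 24 h after chemical exposure. Analysis: bidirectional fit, DMSO baseline.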

outcome, inactive:
CCOc1nc(F)cc2nc(S(=O)(=O)Nc3c(Cl)cccc3C(=O)OC)nn12, CC(C)C(=O)C(C)C, CCO[Si](C)(OCC)OCC

Assay: BSK_3C_VCAM1: BioMAP Diversity Plus: 3C Assay for Vascular cell adhesion molecule 1 (VCAM1) Biomarker Activity (AID 2282999)
Settings: BioMAP 3C HUVEC, VCAM1 ELISA, cytokine-stimulated; actives raise or lower the signal
How it was run: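 Human umbilical vein endothelial cells were dosed with compound for 24 h, after which cell-surface VCAM-1 was quantified by ELISA. Bidirectional curve fitting used DMSO as negative control and activity baseline.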

outcome, inactive:
CCOc1nc(F)cc2nc(S(=O)(=O)Nc3c(Cl)cccc3C(=O)OC)nn12, CC(C)C(=O)C(C)C, CCO[Si](C)(OCC)OCC

Assay: BSK_4H_Eotaxin3: BioMAP Diversity Plus: 4H Assay for Eotaxin 3 Biomarker Activity (AID 2283000);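 further: CCL26 protein level quantified by ELISA in parallel with SRB cytotoxicity check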
Settings: primary human endothelial cells (HUVEC); actives raise or lower the signal
How it was run: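 ELISA quantitation of CCL26 (Eotaxin-3) protein from chemically dosed human vascular endothelial cells at 24 h; increases and decreases both scored relative to DMSO-treated baseline.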

outcome, inactive:
CCOc1nc(F)cc2nc(S(=O)(=O)Nc3c(Cl)cccc3C(=O)OC)nn12, CC(C)C(=O)C(C)C, CCO[Si](C)(OCC)OCC
